DT40 TDP1 no CPT – qHTS for Inhibitors of human tyrosyl-DNA phosphodiesterase 1 (TDP1): qHTS in cells in absence of CPT; DT40 Tdp1-/- hTDP1 cells, no CPT, ATP luminescence, 48 h; Potency, µM (doses to about 46.2 µM), for the others: top-dose activity change, negative = growth inhibition, actives largely listed as inhibitors; 15% of 420,000 active; further: potency means the concentration at half of the fitted maximal effect; on the % scale 0 is the no-effect control and ±100 the full control effect; nearly all actives have a fitted effect of over 55% in size
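Compound effects on proliferation are scored in DT40 Tdp1-/-;hTDP1 cells in the absence of CPT. ATP levels (CellTiter-Glo luminescence) are recorded after a ≥48 hr, 37 °C incubation.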
TDP1 block – blocks human tyrosyl-DNA phosphodiesterase 1; Q9NUW8; recombinant TDP1, AlphaScreen DNA substrate cleavage; Potency, µM (doses to about 130 µM), inactives show top-dose activity change, negative = inhibition, most hits filed as inhibitors; 0.28% of 350,000 active; further: potency means the concentration at half of the fitted maximal effect; on the % scale 0 is the no-effect control and ±100 the full control effect; nearly all actives have a fitted effect of over 40% in size
Target sequence (Q9NUW8 whole entry, looked up): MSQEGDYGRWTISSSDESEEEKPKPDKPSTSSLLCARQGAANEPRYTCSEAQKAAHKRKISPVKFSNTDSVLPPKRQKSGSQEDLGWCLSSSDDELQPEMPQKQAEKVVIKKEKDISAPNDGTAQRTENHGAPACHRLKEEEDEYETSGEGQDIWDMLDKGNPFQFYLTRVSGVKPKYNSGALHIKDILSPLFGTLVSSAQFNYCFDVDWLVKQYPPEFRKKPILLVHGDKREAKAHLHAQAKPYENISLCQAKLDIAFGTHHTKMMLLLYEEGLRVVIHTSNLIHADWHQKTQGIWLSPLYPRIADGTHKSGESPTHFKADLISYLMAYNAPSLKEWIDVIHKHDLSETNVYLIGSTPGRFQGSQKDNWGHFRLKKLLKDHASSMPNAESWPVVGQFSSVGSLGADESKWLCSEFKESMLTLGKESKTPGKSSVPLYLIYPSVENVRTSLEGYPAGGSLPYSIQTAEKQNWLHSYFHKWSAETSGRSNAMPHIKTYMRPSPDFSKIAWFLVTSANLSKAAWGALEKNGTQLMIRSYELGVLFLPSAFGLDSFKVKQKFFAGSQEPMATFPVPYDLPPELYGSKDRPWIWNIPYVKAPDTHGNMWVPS
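Here, a 5' biotin and 3' phosphotyrosine-FITC DNA oligonucleotide reports Tdp1 activity: intact substrate bridges AlphaScreen beads, while cleavage leaves a 3' phosphate and drops signal. All incubations at room temperature.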
DT40 TDP1 CPT – growth inhibition of DT40 Tdp1-/-;hTDP1 cells with camptothecin (screen for TDP1 inhibitors) | chicken DT40 Tdp1-/-;hTDP1 cells + 20 nM CPT, ATP luminescence, 48 h | Potency, µM (titrated, usually from 46.2 µM), inactives show at the top dose activity change, negative = growth inhibition, actives largely listed as inhibitors | 12% of 420,000 active | AID 686979; further: potency means the concentration at half of the fitted maximal effect; on the % scale 0 is the no-effect control and ±100 the full control effect; nearly all actives have a fitted effect of over 55% in size
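Cell growth measured by CellTiter-Glo luminescence after a minimum 48 h, 37 C compound exposure with 20 nM CPT in Tdp1-knockout DT40 cells stably expressing hTDP1, seeded 400/well; qHTS titration format.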
IL1B secr inh – inhibitors of inflammasome signaling (IL-1 beta secretion) | THP-1 LPS/ATP IL-1B secretion, AlphaLISA, 16 h; stronger effect = lower value | activity change, % at 57.5 µM | 4.7% of 360,000 active | AID 743279; in the data active means activity change below about -50%; inconclusive means mostly about -30% to -49%; further: on the % scale 0 is the no-effect control and ±100 the full control effect
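Secreted IL-1B measured by AlphaLISA bead assay after 16 h compound exposure of THP-1 cells; compounds (final up to 57.5 uM) added 1 h before LPS (250 ng/mL) and ATP (1.25 mM) stimulation; lower signal means less secretion.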
HepG2 viability – HepG2 cytotoxicity, counter-screen for TGF-b inhibitors; HepG2 CAGA-GFP viability, ATP luminescence, 18 h; Potency, µM (top dose mostly 46.1 µM), for inactives: at the highest dose activity change, negative = cytotoxicity, actives largely listed as cytotoxic; 0.76% of 410,000 active; further: potency means the concentration at half of the fitted maximal effect
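CellTiter-Glo luminescence gave cytotoxicity after 18 hours at 37 degrees C. The cells were HepG2 CAGA-GFP in 1% FBS DMEM, stimulated with 500 pg/mL TGF-beta after compound addition. %Activity was normalised to no-cell wells (complete cell-killing) and DMSO (no toxicity), and curves were fitted and classified.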
TGFb SMAD3 inh – inhibitors of TGF-b signaling; HepG2 CAGA-GFP TGF-b/SMAD3 reporter, GFP fluorescence, 18 h; TGF-beta stimulated, 500 pg/mL final; Potency, µM (titrated, usually from 46.1 µM), for the others: at the top dose activity, negative = inhibition, usual class: inhibitors; 1.2% of 410,000 active; further: potency means the concentration at half of the fitted maximal effect; on the % scale 0 is the no-effect control and ±100 the full control effect; nearly all actives have a fitted effect of over 65% in size
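HEPG2 CAGA-GFP reporter cells (1000/well, DMEM with 1% FBS) received compounds, then recombinant TGF-beta at 500 pg/mL final for 18 hours at 37 degrees C. Per-cell GFP summed per well was normalised to unstimulated and stimulated DMSO controls before curve fitting.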
Starred values were filed as active, the others as inactive; ? = inconclusive; . = not tested or not shown. An excerpt weighted towards active compounds, which were near 19% of everything screened. Unless noted, the call rests on the fitted dose curve; in most records, active means well fitted curve in the direction sought with a large enough effect; inconclusive means small, poorly fitted or top-dose-only effect, or another doubt; inactive means no such curve, though single readings can be large; an effect the other way counts as inactive or inconclusive.

SMILES	DT40 TDP1 no CPT	TDP1 block	DT40 TDP1 CPT	IL1B secr inh	HepG2 viability	TGFb SMAD3 inh
O=C(Nc1cccc(C(=O)N2CCN(c3ccccc3)CC2)c1)c1nsc2ccccc12	?	5.4%	?	.	-4.4%	-7.2%
C[C@@H](NCCCc1cccc(C(F)(F)F)c1)c1cccc2ccccc12	8.41µM*	.	9.44µM*	.	12.6µM*	?
Cc1cccc(N2CCN(S(=O)(=O)c3ccc4oc(=O)c5ncn(C)c5c4c3)CC2)c1C	16.4µM*	2.5%	?	.	-8.1%	1.0%
Cc1cccc(N2CCN(c3nnnn3-c3ccccc3)CC2C)c1 (configuration not stated)	?	1.5%	?	-13.9	-3.4%	-6.8%
CC(C(=O)NC1C=CS(=O)(=O)C1)N1C(=O)/C(=C\c2ccccc2)SC1=S (configuration not stated)	?	6.1%	?	-61.8*	-39.8%	-12.8%
Cc1cccc(N(C)S(=O)(=O)c2ccc(-c3cc(C)no3)s2)c1	0.651µM*	0.2%	0.82µM*	76.9	-27.0%	11.2µM*
CCOc1ccc(CCNC(=O)c2ccc(C)c(N3CCCC3=O)c2)cc1OCC	?	-2.4%	3.5%	12.7	-3.8%	-2.7%
O=C(c1cc(COc2ccc3ncccc3c2)on1)N1CCCCCC1	2.59µM*	0.0%	4.11µM*	-11.0	-19.3%	-24.8%
CC(C)(C)c1ccc(C2=CC(c3ccccc3F)n3ncnc3N2)cc1 (configuration not stated)	-18.2%	.	-22.2%	-26.9	-4.9%	4.4%
O=C1C=C(c2ccc3cc[nH]c3c2)C[C@@H](c2ccc3c(c2)OCO3)C1	10.3µM*	?	1.84µM*	2.4	-7.8%	?
Cc1ccccc1NC(=O)/C(=C/c1ccccc1)c1ccccc1	11.6µM*	-2.5%	20.6µM*	1.4	-3.6%	-1.3%
COc1ccc(N=C2SC(CC(=O)Nc3ccccc3)C(=O)N2CCN2CCOCC2)cc1 (configuration not stated)	-21.9%	0.6%	0.3%	-9.2	-3.0%	-8.8%
Cc1cnc(NC(=O)Cc2ccccc2F)s1	20.6µM*	7.0%	7.31µM*	-13.9	6.9%	?
NC(=S)Nc1cc(Cl)cc(Cl)c1	?	3.7%	?	.	1.4%	-15.9%
Cc1cc(C)n2c(Nc3ccc4c(c3)OCCO4)c(CCc3ccccc3)nc2n1	5.8µM*	.	8.2µM*	9.7	.	.
Cc1cc(SCC(=O)Nc2ccc(Cl)cc2)nc2ccccc12	?	.	-16.2%	.	0.1%	-5.7%
CC(=O)Nc1ccc(-c2ccnc3c2CC(C)(C(=O)Nc2ccccc2)O3)cc1 (configuration not stated)	18.4µM*	.	20.6µM*	-23.8	-2.4%	6.4%
c1cncc(-c2nc(N3CCCCCC3)c3ccccc3n2)c1	?	-5.8%	?	-20.6	-20.6%	-12.2%
COc1ccc2nc(SCC(=O)Nc3ccc(S(=O)(=O)N4CCCC4)cc3)c(C#N)cc2c1	?	4.7%	9.2µM*	0.0	8.9%	-29.3%
COc1ccc(N2CCN(C(=O)c3cc4c(=O)n(Cc5cccs5)ccc4nc3C)CC2)cc1	25.9µM*	8.4%	?	.	-11.2%	-35.1%
COCCn1c(N)c(N(Cc2ccccc2)C(=O)CSCC(=O)Nc2ccc(C)cc2)c(=O)[nH]c1=O	-2.0%	-1.2%	0.6%	0.4	-14.0%	-8.1%
CSCCC(c1nnnn1C(C)(C)C)N1CCN(C/C=C/c2ccccc2)CC1 (configuration not stated)	?	.	?	-9.2	-19.9%	-25.5%
CCN(CC)c1ccc(C(=O)NCc2ccc3c(c2)CCN3C(C)=O)cc1	-20.6%	7.4%	-3.0%	.	-31.4%	?
Cc1cc(O)c2c(CN3CCN(Cc4ccccc4)CC3)cc(=O)oc2c1	14.6µM*	.	?	-18.7	-29.2%	?
Cc1cc2oc(C(=O)Nc3sc4c(c3C(=O)NCC3CCCO3)CCCC4)cc(=O)c2cc1C (configuration not stated)	-3.1%	6.1%	-0.5%	.	-10.8%	5.6%
SMILES	DT40 TDP1 no CPT	TDP1 block	DT40 TDP1 CPT	IL1B secr inh	HepG2 viability	TGFb SMAD3 inh
CCc1ccc(/C=C2\Oc3cc(OC(=O)N4CCOCC4)ccc3C2=O)cc1	14.6µM*	7.2%	?	-2.2	-0.7%	0.9%
COc1ccc(C(=O)/C(C#N)=N/Nc2ccc([N+](=O)[O-])cc2)cc1	0.517µM*	7.2%	0.581µM*	77.1	-56.5%	?
Cc1cc(C)n2c(Nc3ccccc3)c(-c3ccccc3)nc2n1	?	-2.5%	16.4µM*	.	-33.3%	?
COc1ccc(C(C(=O)NC2CCCC2)N(Cc2ccco2)C(=O)c2snc(C(N)=O)c2N)cc1OC (configuration not stated)	-5.1%	.	?	-58.7*	4.9%	9.7%
Cc1oc(-c2ccccc2)nc1CSc1nnc(C)n2c1cc1sccc12	?	-5.1%	?	.	-37.9%	1.3%
O=C1C=CC(=O)c2c(O)c(Cl)c(Cl)c(O)c21	2.06µM*	-2.7%	?	.	.	.
COc1ccc2c(c1OC)C(=O)OC2Nc1nc(-c2cc3cc(Br)ccc3oc2=O)cs1 (configuration not stated)	?	.	?	-56.0*	-32.9%	-14.6%
CCOC(=O)N1CCC2(CC1)OC(=O)C(C)=C2C(=O)NCc1ccccc1OC	?	5.0%	-33.3%	.	4.4%	-26.6%
CCN1CCN(C(=O)CSc2cc(=O)n(C)c3ccccc23)CC1	6.1%	5.7%	2.2%	-17.8	-6.5%	-0.3%
CCOC(=O)c1ccccc1NC(=O)c1sc2ncn(Cc3cccc(F)c3)c(=O)c2c1C	-25.3%	-1.9%	?	.	-16.1%	0.3%
O=C(c1cccc(Cl)c1)N1CCC(=O)N([C@H](COCc2ccccc2)Cc2ccccc2)CC1	18.4µM*	.	?	?	.	.
Cc1c(C(=O)NCC2CCCO2)sc2nc(-c3ccc(F)cc3)cn12 (configuration not stated)	?	3.1%	14.6µM*	-27.0	-20.0%	-10.5%
